According to PubChem BioAssay (NCI):
Compounds without any hit were thinned out: in the full panel of roughly 83,000, 20% have a hit.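 Cell lines were cultured in 96-well plates, exposed to a single compound concentration, and assessed for percent growth 48 hours later.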 Calls of active or inactive are those of the source. The calls were made as follows: active = growth percent below 10; inactive = the rest.

System: MDA-MB-468 breast
Assay: NCI-60 one-dose screen, 48 h (100 = growth as untreated, 0 = no growth, -100 = all killed)
Details: 10 µM unless noted

Which growth does the source give for O=C(CCCCCCC(=O)Nc1ccc(N(CCCl)CCCl)cc1)NO here?
Its growth is -64.2% (active).

How did the growth turn out when CC(C)CCC(=O)O[C@H]1CC[C@H]2[C@@H]3CCC4=CC(=O)CC[C@]4(C)[C@H]3CC[C@]12C was run?
The growth was 102% (inactive).

For O=c1[nH]c(=O)[nH]c(=O)[nH]1, which growth is on record?
The growth was 146% (inactive).

CN1CCC(O)(c2ccc(F)cc2)C(C(=O)c2ccc(F)cc2)C1 (stereo not given) was tested. Which growth did it give?
Its growth is 44.2% (inactive).

For CC(=O)ONc1ccc([N+](=O)[O-])c(C(F)(F)F)c1, which growth is on record?
Its growth is 118% (inactive).

CNCc1cccnc1 was tested. Which growth did it give?
Its growth is 110% (inactive).

With C[C@]12CC[C@@H]3c4ccc(OC(=O)Cc5ccc(N(CCCl)CCCl)cc5)cc4CC[C@H]3[C@@H]1CC[C@@H]2OC(=O)Cc1ccc(N(CCCl)CCCl)cc1 as the compound, how does the growth read?
Its growth is 104% (inactive).

How did the growth turn out when CCN(CC)c1ccc2c(c1)OC(N)=C(C#N)C2c1cc(OC)c2c(c1)OCO2 (stereo not given) was run?
The growth was -9.24% (active).

How did the growth turn out when C=CC[n+]1ccc(-c2cc[n+](CC=C)cc2)cc1 was run?
The growth was 66.6% (inactive).

Cc1cc(N(CCCl)CCCl)ccc1C=Nc1ccc(-c2csc(Cc3ccccc3)n2)cc1 was tested. Which growth did it give?
Its growth is 39.3% (inactive).

With N#[N+]c1nc2nc(N)[nH]c(=O)c2[nH]1 as the compound, how does the growth read?
The growth was 100% (inactive).

With CC[C@H](C)[C@H](NC(=O)[C@H]1CCCCN1C)C(=O)N(C)[C@H](C[C@@H](OC(C)=O)c1nc(C(=O)N[C@@H](Cc2ccccc2)C[C@H](C)C(=O)O)cs1)C(C)C as the compound, how does the growth read?
The growth was -6.41% (active).

Which growth does the source give for Oc1ccc(Br)cc1CN1CCN(Cc2ccc(Cl)cc2)CC1 here?
The growth was 95.9% (inactive).

Cc1ccc2c(C(C[N+](=O)[O-])c3cccs3)c(-c3ccccc3)[nH]c2c1 (stereo not given) was tested. Which growth did it give?
Its growth is -5.47% (active).

O=[N+]([O-])c1ccc(Br)c([N+](=O)[O-])c1 was tested. Which growth did it give?
Its growth is 34% (inactive).

For O=C(O)C(Br)CBr (stereo not given), which growth is on record?
The growth was 94.8% (inactive).

How did the growth turn out when O=[N+]([O-])c1ccc(OP(=O)(CCl)N(CCCl)CCCl)cc1 (stereo not given) was run?
Its growth is 101% (inactive).

COc1ccc2c(c1)c(-c1nc(-c3cn(C)c4ncccc34)cs1)cn2CCCCN1CCOCC1 was tested. Which growth did it give?
Its growth is 35% (inactive).

With O=C(NC1=NCC[Se]1)c1ccccc1O as the compound, how does the growth read?
Its growth is 93.1% (inactive).

With CC(=O)[O][Hg][c]1ccccc1 as the compound, how does the growth read?
The growth was -83.8% (active).

COC(=O)CC[C@H](Cc1ccccc1)NC(=O)c1csc([C@@H](C[C@H](C(C)C)N(C)C(=O)[C@@H](NC(=O)[C@H]2CCCCN2C)C(C)C)OC(C)=O)n1 was tested. Which growth did it give?
The growth was 66.9% (inactive).

How did the growth turn out when CN(Cc1cccnc1)N=O was run?
The growth was 103% (inactive).

How did the growth turn out when CNC12C3C4C1C1C2C3C41C(=O)N[C@H](C(=O)N(C)[C@H](C[C@@H](OC(C)=O)c1nc(C(=O)N[C@@H](Cc2ccccc2)C[C@H](C)C(=O)OC)cs1)C(C)C)C1CC1 (stereo not given in full) was run?
The growth was -46.5% (active).

How did the growth turn out when c1cnc2[nH]cc(-c3csc(-c4cn(CCCCN5CCCCC5)c5ccccc45)n3)c2c1 was run?
Its growth is 98.6% (inactive).

With O=C1CCC(=O)N1SC(Cl)(Cl)Cl as the compound, how does the growth read?
The growth was 116% (inactive).

How did the growth turn out when COc1ccc(/C=C\c2cc(OC)c(OC)c(OC)c2)c(NS(=O)(=O)c2ccc(Cl)cc2)c1O was run?
The growth was 9.56% (active).

With COC(=O)CCC1=C(C)c2cc3[n-]c(cc4nc(cc5[n-]c(cc1n2)c(CCC(=O)OC)c5C)C=C4C)cc3C.[Cd+2] as the compound, how does the growth read?
Its growth is 81.6% (inactive).

For CC[C@H](C)[C@H](NC(=O)c1ncccn1)C(=O)N(C)[C@H](C[C@@H](OC(C)=O)c1nc(C(=O)N[C@@H](Cc2ccccc2)C[C@H](C)C(=O)OC)cs1)C(C)C, which growth is on record?
Its growth is 23% (inactive).

Which growth does the source give for OB([O][Hg][c]1ccccc1)[O][Hg][c]1ccccc1 here?
The growth was -71.2% (active).

C=CC[PH+](c1ccccc1)c1ccccc1.C=CC[PH+](c1ccccc1)c1ccccc1.[Pt+2].[S-]c1nc2ccccc2[nH]1.[S-]c1nc2ccccc2[nH]1 was tested. Which growth did it give?
Its growth is -14% (active).

CC[S][Hg][Cl] was tested. Which growth did it give?
Its growth is 116% (inactive).

For NC1CN2CCC1CC2 (stereo not given), which growth is on record?
The growth was 108% (inactive).

For CC(=O)[O][Hg][c]1nc2c(c(=O)n(C)c(=O)n2C)n1C, which growth is on record?
The growth was 102% (inactive).

For Cc1ccc(C(=O)O[C@H](C(=O)O)[C@H](OC(=O)c2ccc(C)cc2)C(=O)O)cc1, which growth is on record?
Its growth is 103% (inactive).

Which growth does the source give for CCC[CH2][Sn]([CH2]CCC)([CH2]CCC)[O]C(=O)CC here?
Its growth is -88% (active).

For NNc1ccccc1, which growth is on record?
The growth was 109% (inactive).

How did the growth turn out when COC(C(=O)[C@@H](O)[C@@H](C)O)[C@@H]1Cc2cc3cc(O[C@H]4C[C@@H](O[C@H]5C[C@@H](O)[C@H](O)C(C)O5)[C@H](O)C(C)O4)c(C)c(O)c3c(O)c2C(=O)[C@H]1O[C@H]1C[C@@H](O[C@H]2C[C@@H](O[C@H]3C[C@@H](O)[C@@H](O)C(C)O3)[C@@H](O)C(C)O2)[C@H](O)C(C)O1 (stereo not given in full) was run?
The growth was -41.2% (active).

CC(=O)OC1CC2(O)C(CCC3(C)C(c4ccc(=O)oc4)CCC32O)C2(C)CCC(OC3OC(CO)C(O)C(O)C3O)C=C12 (stereo not given) was tested. Which growth did it give?
Its growth is -34.6% (active).

COc1ccc(C2=NN(c3ccccc3)C(c3sc(N(CCCl)CCCl)nc3Cl)C2)cc1 (stereo not given) was tested. Which growth did it give?
Its growth is 69.3% (inactive).

For CN1CC(CNC(=O)OCc2ccccc2)CC2c3cccc4c3c(cn4C)CC21 (stereo not given), which growth is on record?
Its growth is -42.6% (active).
